Reference: PubChem BioAssay (NCATS)
Where “and” joins values, the source holds several entries; their conditions need not be identical. Identical values can stand only once. Results filed as inconclusive are left out. Calls of active or inactive are those of the source. Unless noted, calls come from the whole dose curve; as a rule, active = well fitted curve in the direction sought with a large enough effect; inconclusive = small, poorly fitted or top-dose-only effect, or another doubt; inactive = no such curve, though single readings can be large; an effect the other way counts as inactive or inconclusive.

How the values were obtained:
[1] = target: Mitogen-activated protein kinase 10 (Mus musculus) (UniProt Q61831); assay: JNK3 AlphaScreen Assay (AID 530; active = well fitted curve in either direction with a large enough effect, not every such curve was filed as active;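 note: kinase came from lysate of stimulated human HepG2 cells; signal reports phosphorylation of biotinylated GST-cJun 1-79 at Ser73 with 10 µM ATP; % is set by controls: 0 for no effect and ±100 for the full control effect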)
In short: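 qHTS titrations with 15 min compound pre-incubation before adding ATP (10 uM final). Read-out: AlphaScreen of Ser73-phosphorylated biotin-GST-cJun using HepG2 lysate JNK3 activated by IL-1β and TNFα.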

[2] = Cell Viability - Jurkat (AID 426;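 active = dose-dependent loss of cell ATP signal giving a full or clear fitted curve, ranked by lower potency value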;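 note: potency is the fitted concentration of half-maximal effect; cells exposed to compound for 40 hours at 37 °C before ATP read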); conditions: qHTS
In short: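 Cells of the human T-cell leukemia line Jurkat (E6-1) are seeded at 5000 per well, treated with compound across a concentration range for 40 hours at 37 °C, then lysed with CellTiter-Glo; luminescence reports ATP.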

[3] = Cell Viability - HepG2 (AID 433; calls by dose curve;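 note: potency is the fitted concentration of half-maximal effect; potency for ATP loss meaning cytotoxicity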); conditions: qHTS
In short: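 In this qHTS format, a 40 h, 37 °C compound incubation of HepG2 cells in complete medium precedes a 20 min CellTiter-Glo step at room temperature. Tamoxifen and doxorubicin serve as positive controls; Hill-equation fits yield AC50.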

[4] = Cell Viability - HUV-EC-C (AID 542); note: % is set by controls: 0 for no effect and ±100 for the full control effect; nearly all actives have a fitted effect of over 35% in size
In short: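 Cells were seeded at 1000 per well and incubated 5 hr at 37 °C before compound addition. After 40 hr at 37 °C, CellTiter-Glo reagent was added for 20 min and luminescence read. AC50 values came from Hill-equation modelling.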

[5] = Cell Viability - H-4-II-E (AID 543); note: nearly all actives have a fitted effect of over 35% in size; note: potency is the fitted concentration of half-maximal effect
In short: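 Cells seeded at 1500 per well and rested 5 hr; compounds added; 40 hr incubation at 37 °C; CellTiter-Glo added, 20 min at room temperature; luminescence read. Hill-equation fits gave AC50.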

[6] = Cell Viability - Mesenchymal (AID 546); conditions: mesenchymal cells viability, qHTS; activity change, negative = cytotoxicity: at 91.7 µM (top of the series);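 note: cells exposed to compound for 40 hours before reading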; note: potency is the fitted concentration of half-maximal effect;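 for activity change, negative = cytotoxicity: 0% = DMSO only and -100% = 100 µM tamoxifen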
In short: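 CellTiter-Glo luminescence (intracellular ATP, 20 min room temperature) after 40 hr compound exposure at 37 °C of 1000 glomerulus-derived human kidney mesenchymal cells/well; AC50 values obtained by fitting qHTS concentration-response data to the Hill equation.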

[7] = Cellular Toxicity (caspase-3) HepG2 (AID 654);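 note: cells exposed to compound for 16 hours before reading; 0% = DMSO alone and 100% = caspase signal from 100 µM tamoxifen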
In short: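 Caspase 3/7 activation in HepG2 is measured as rising luminescence after a 16 hr treatment at 37 °C. Values are scaled between DMSO basal and 100 uM tamoxifen, and AC50 is fitted with the Hill equation.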

[8] = Cellular Toxicity (caspase-3) HUV-EC-C (AID 656);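 note: 0% = DMSO basal and 100% = 100 µM tamoxifen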
In short: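 Concentration-dependent caspase 3/7 induction was assessed in HUV-EC-C cells exposed for 16 hours. Data scaled between DMSO and tamoxifen (100 uM) controls.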

[9] = Cellular Toxicity (caspase-3) SHSY5Y (AID 657);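 note: cells exposed to compound for 16 hours at 37 °C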
In short: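 Readout: caspase-cleaved peptide-aminoluciferin substrate driving luciferase light in SH-SY5Y neuroblastoma cells after 16 h treatment. Response normalized to DMSO and 10 uM staurosporine controls.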

[10] = Cellular Toxicity (caspase-3) BJ (AID 658);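 note: 0% = DMSO basal and 100% = 10 µM staurosporine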
In short: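 Caspase-Glo 3/7 luminescence, read 1 hr after reagent at room temperature, in normal BJ fibroblasts exposed 16 hours at 37 °C. AC50 values from Hill-equation concentration-response, scaled between DMSO basal and 10 uM staurosporine as 100%.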

[11] = Cellular Toxicity (caspase-3) MRC-5 (AID 659);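 note: 0% = DMSO basal and 100% = 10 µM staurosporine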
In short: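 Luminescent Caspase-Glo 3/7 read-out (1 h, room temperature) after a 16 h, 37 °C compound exposure of MRC-5 lung fibroblasts at 1500 cells/well. Concentration-response AC50 from Hill equation; 0% DMSO, 100% 10 uM staurosporine.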

[12] = Cellular Toxicity (caspase-3) Mesangial (AID 660);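 note: combined caspase 3 and 7 activity read by Caspase-Glo luminescence; cells exposed to compound for 16 h before the caspase read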
In short: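 Seed cells derived from normal human renal glomeruli, incubate 5 h, add compounds across concentrations and incubate 16 h at 37 °C. Caspase 3/7 activation is then quantified by luciferase light, with AC50 derived by Hill modeling.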

[13] = Cellular Toxicity (caspase-3) SK-N-SH (AID 661);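 note: 0% = DMSO basal and 100% = 10 µM staurosporine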
In short: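 Cells were seeded and incubated 5 hr at 37 °C, dosed with compound over a concentration range for 16 hr, then given Caspase-Glo 3/7 reagent for 1 hr at room temperature before luminescence reading.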

[14] = Cellular Toxicity (caspase-3) Hek293 (AID 664);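 note: cells exposed to compound for 16 h at 37 °C before readout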
In short: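 qHTS, HEK293 (human embryonic kidney), 16 h cpd exposure in complete medium. Caspase-3/7 activation = luminescence increase; normalized to DMSO/100 uM tamoxifen; Hill-fit AC50.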

[15] = Cellular Toxicity (caspase-3) NIH 3T3 (AID 666);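 note: 0% = DMSO basal and 100% = 100 µM tamoxifen stimulation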
In short: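 Cells were plated at 1000 per well and incubated 5 hr at 37°C, then compound was added for 16 hr. Caspase-Glo 3/7 reagent followed for 20 min at room temperature before luminescence was read.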

[16] = Cellular Toxicity (caspase-3) Renal Proximal Tubule (AID 667);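 note: cells exposed to compound for 16 hours at 37 °C before detection; 0% = DMSO basal and 100% = 10 µM staurosporine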
In short: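 Caspase-Glo 3/7 read-out, rat primary kidney proximal tubule cells. Compound exposure 16 h, 37 °C; detection after 1 h at RT. Activity scaled to DMSO and 10 uM staurosporine.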

[17] = qHTS Assay for Identification of Small Molecule Inducers of Hypoxia Response (AID 2120; active = well fitted curve in the direction sought with a large enough effect in the signal ratio, with a control signal flat, not every such curve was filed as active; the % refers to the signal ratio; note: 0% is about no effect)
In short: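 Cell-based qHTS for reporter induction: hypoxia response element controlled beta-lactamase in ME-180 cells. Compounds incubated 17 h at 37 degrees C; activity from blue/green (460/530 nm) ratio, inducers ranked by AC50.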

[18] = qHTS assay for small molecule antagonists of retinoid X receptor alpha signaling (AID 588546); conditions: HEK293T RXRa-UAS-bla, beta-lactamase ratio, antagonist mode; measured here: W530 green channel, cytotoxicity proxy;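 note: cells stimulated with 9-cis-retinoic acid as agonist; % is set by controls: 0 for no effect and ±100 for the full control effect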
In short: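 Beta-lactamase reporter inhibition, read as CCF4 fluorescence ratio (ex 405, em 460/530 nm) after 2 h at RT. HEK293T UAS-bla cells, 2500/well, were stimulated with 9-cis-RA at 500 or 100 nM final alongside test compound for 18 h at 37 C.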

[19] = target: Peroxisome proliferator-activated receptor alpha (Homo sapiens) (UniProt Q07869); assay: qHTS assay for small molecule agonists of the peroxisome proliferator-activated receptor alpha (PPARalpha) signaling pathway (AID 651778); conditions: PathHunter PPARalpha complementation, chemiluminescence, 6 h; max response: stronger effect = higher value; note: % of control where 0% means no effect
Sequence of Peroxisome proliferator-activated receptor alpha (Homo sapiens) (Q07869 whole entry, looked up): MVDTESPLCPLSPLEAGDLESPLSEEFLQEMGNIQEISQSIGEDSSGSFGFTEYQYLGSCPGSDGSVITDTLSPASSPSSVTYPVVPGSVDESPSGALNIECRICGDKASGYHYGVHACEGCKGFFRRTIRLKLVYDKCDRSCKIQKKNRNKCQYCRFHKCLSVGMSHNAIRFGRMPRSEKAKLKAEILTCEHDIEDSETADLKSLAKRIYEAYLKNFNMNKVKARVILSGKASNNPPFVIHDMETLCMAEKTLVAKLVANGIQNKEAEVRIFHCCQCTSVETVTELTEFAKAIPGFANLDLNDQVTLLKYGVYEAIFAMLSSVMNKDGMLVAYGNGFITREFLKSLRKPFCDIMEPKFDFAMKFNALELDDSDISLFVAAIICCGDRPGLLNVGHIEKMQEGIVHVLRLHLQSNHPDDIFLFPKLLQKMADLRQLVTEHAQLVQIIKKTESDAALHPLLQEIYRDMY
In short: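 Chemiluminescence from complemented enzyme reported PPARalpha activation in cells after 6 hr of compound treatment at 37 C. The detection reagent was incubated for 60 min at room temperature, and compounds were scored as agonists.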

[20] = qHTS assay for cell viability of HEK293 cells (AID 743288); conditions: ATP luminescence (CellTiter-Glo), 18 h; max response: stronger effect = lower value; note: nearly all actives have a fitted effect of over 50% in size; note: potency is the fitted concentration of half-maximal effect; for max response: % is set by controls: 0 for no effect and ±100 for the full control effect
In short: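 HEK293, 18 h, 37 C, ATP luminescence. Cells at 2,000/well were allowed at least 5 h to settle before dosing; CellTiter-Glo developed 30 min at RT.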

COc1ccc2[nH]cc(CCNc3nc(-c4c(C)noc4C)nc4ccccc34)c2c1
inactive: Potency [1]

c1ccc2c(c1)[nH]c1ccccc12
inactive: Potency [2] > 92 µM | Potency [3] > 92 µM | Potency [1] | outcome [4] | Potency [5] | activity change, negative = cytotoxicity [6] -7.62% | outcome [7] | outcome [8] | outcome [9] | outcome [10] | outcome [11] | outcome [12] | outcome [13] | outcome [14] | outcome [15] | outcome [16] | outcome [17] | max response [19] 5.12% and 0.259% | max response [20] -7.42% and -16.3%
-0.129% and 3.48%: max response [18]

Cc1ccc(N)c([N+](=O)[O-])c1
inactive: Potency [2] > 92 µM | Potency [3] > 92 µM | Potency [1] | outcome [4] | Potency [5] | activity change, negative = cytotoxicity [6] 5.43% | outcome [7] | outcome [8] | outcome [9] | outcome [10] | outcome [11] | outcome [12] | outcome [13] | outcome [14] | outcome [15] | outcome [16] | outcome [17] | max response [19] -6.83% and -1.01% | max response [20] -10.6% and -7.86%
-10.8% and -10%: max response [18]

CCO
-7.92%: max response [18]
inactive: Potency [2] > 92 µM | Potency [3] > 92 µM | Potency [1] | outcome [4] | Potency [5] | activity change, negative = cytotoxicity [6] -1.16% | outcome [7] | outcome [8] | outcome [9] | outcome [10] | outcome [11] | outcome [12] | outcome [13] | outcome [14] | outcome [15] | outcome [16] | outcome [17] | max response [19] -0.991% | max response [20] 8.81%

CNc1ncncc1-c1ccccc1CN(C)C
inactive: Potency [1]

CN(C)c1ccc(-c2cncnc2NCCc2cnc[nH]2)cc1
inactive: Potency [1]

NC1=NC(S)C2N=CN=C2N1 (stereo not drawn)
4.34%: max response [18]
active: Potency [2] 0.0486 µM | Potency [3] 1.89 µM | Potency [5] 0.398 µM | Potency [6] 0.251 µM | Potency [20] 2.82 µM
inactive: Potency [1] | outcome [4] | outcome [7] | outcome [8] | outcome [9] | outcome [10] | outcome [11] | outcome [12] | outcome [13] | outcome [14] | outcome [15] | outcome [16] | outcome [17] | max response [19] -3.14%

OCCNCCO
inactive: Potency [2] > 92 µM | Potency [3] > 92 µM | outcome [4] | Potency [5] | activity change, negative = cytotoxicity [6] 11.5% | outcome [7] | outcome [8] | outcome [9] | outcome [10] | outcome [11] | outcome [12] | outcome [13] | outcome [14] | outcome [15] | outcome [16] | outcome [17] | max response [19] 0.687% and 0.279% | max response [20] 2.85% and -11.3%
-14.5% and -2.92%: max response [18]

c1ccccc1
inactive: Potency [2] > 92 µM | Potency [3] > 92 µM | Potency [1] | outcome [4] | Potency [5] | activity change, negative = cytotoxicity [6] 7.51% and 0.0243% | outcome [7] | outcome [8] | outcome [9] | outcome [10] | outcome [11] | outcome [12] | outcome [13] | outcome [14] | outcome [15] | outcome [16] | outcome [17] | max response [19] -1.87% [middle of 4 runs] | max response [20] 0.515% [middle of 4 runs]
6.17% [middle of 4 runs]: max response [18]

CCC(O)OC(O)CC (stereo not drawn)
inactive: Potency [2] > 92 µM | Potency [3] > 92 µM | Potency [1] | outcome [4] | Potency [5] | activity change, negative = cytotoxicity [6] 7.91% and -0.346% | outcome [7] | outcome [8] | outcome [9] | outcome [10] | outcome [11] | outcome [12] | outcome [13] | outcome [14] | outcome [15] | outcome [16] | outcome [17] | max response [19] -0.587% [middle of 4 runs] | max response [20] -2.73% [middle of 4 runs]
-6.87% and -7.76%: max response [18]

Nc1ccc(S(=O)(=O)O)cc1
-0.278%: max response [18]
inactive: Potency [2] > 92 µM | Potency [3] > 92 µM | Potency [1] | outcome [4] | Potency [5] | activity change, negative = cytotoxicity [6] 9.75% | outcome [7] | outcome [8] | outcome [9] | outcome [10] | outcome [11] | outcome [12] | outcome [13] | outcome [14] | outcome [15] | outcome [16] | outcome [17] | max response [19] -1.01% and -2.98% | max response [20] -3.43% and 3.86%

Clc1ccccc1-c1ccc2ncnc(NCCN3CCOCC3)c2c1
inactive: Potency [1]

Clc1cc(Cl)c(Cl)cc1Cl
-13.2% and -12.3%: max response [18]
inactive: Potency [2] > 92 µM | Potency [3] > 92 µM | Potency [1] | outcome [4] | Potency [5] | activity change, negative = cytotoxicity [6] 9.51% | outcome [7] | outcome [8] | outcome [9] | outcome [10] | outcome [11] | outcome [12] | outcome [13] | outcome [14] | outcome [15] | outcome [16] | outcome [17] | max response [19] -0.154% and -0.267% | max response [20] 3.48% and -4.31%

CC1(C)CC(N=C=O)CC(C)(CN=C=O)C1 (stereo not drawn)
-0.108% and -15.8%: max response [18]
inactive: Potency [2] > 92 µM | Potency [3] > 92 µM | Potency [1] | outcome [4] | Potency [5] | activity change, negative = cytotoxicity [6] 8.39% | outcome [7] | outcome [8] | outcome [9] | outcome [10] | outcome [11] | outcome [12] | outcome [13] | outcome [14] | outcome [15] | outcome [16] | outcome [17] | max response [19] -1.83% and -0.793% | max response [20] -4.37% and 1.94%

CC(=O)OC/C=C(\C)CCC=C(C)C
inactive: Potency [2] > 92 µM | Potency [3] > 92 µM | Potency [1] | outcome [4] | Potency [5] | activity change, negative = cytotoxicity [6] 8.38% | outcome [7] | outcome [8] | outcome [9] | outcome [10] | outcome [11] | outcome [12] | outcome [13] | outcome [14] | outcome [15] | outcome [16] | outcome [17] | max response [19] -5.73% and -0.163% | max response [20] -10.3% and 5.2%
-3.71% and -6.77%: max response [18]
